Compound activity deposited in PubChem BioAssay by several laboratories.
Sampled rows, rich in hits. Any-hit rate of the full collection: about 1.8%.
Mot1-301 SUMO = SUMOylation pathway inhibition by Mot1-301 growth rescue; growth rescue, % at 18.8 µM; actives 1% (n = 320,000); S. cerevisiae Mot1-301 growth rescue, ATP luminescence, 38.5C; percent above DMSO median, 100 means doubled; AID 2716;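 active means every valid replicate shows activation above 250% relative to neutral control wells; inactive means the rest, any valid replicate at or below 250%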
AI-2 QS mod = modulators of Vibrio harveyi AI-2 quorum sensing system; Vibrio harveyi JMH597 AI-2 luminescence/OD600 ratio, 9 h; active compounds read low; strain lacks LuxN and CqsS sensors; 0 = neutral-control median; activity change, % at 7.5 µM; actives 0.4% (n = 300,000); AID 2094; in the data active means activity change below about -75%, passing the limit was not always enough;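 further: luminescence divided by OD600 gain over 9 h not by final OD600 alone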
aDG glyco up = increases alpha dystroglycan glycosylation | Pro5-aDG cells, alpha-DG glycosylation AlphaScreen (IIH6); 0% Pro5, 100% B10-LARGE cell signal | activation, % at 10 µM | AID 624168 | actives 0.22% (n = 360,000);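 active means activation of at least 8% versus controls, or a plate z-score of at least 8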;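 further: Pro5 are CHO cells carrying HIG-tagged alpha-DG that lacks glycosylation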
Bfl-1 A1 inh = inhibitors of the anti-apoptotic protein A1, read as caspase activation | MEF A1-2A-BIM cells, Caspase-Glo 3/7 luminescence, 3 h; percent of clofoctol response, vehicle zero | caspase activation, % (concentration not given with the values) | actives 0.066% (n = 330,000) | AID 2462;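 active means over half of replicate activation scores above 10%, or exactly half above 10 with the replicate mean above 10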
ARNT TACC3 PPI = disruptors of human ARNT/TACC3 interaction; inhibition, % at 9.99 µM; AID 623870; actives 0.66% (n = 390,000); AlphaScreen His-ARNT PAS-B/GST-TACC3 binding, luminescence; TACC3 fragment carries E629A point mutation;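 active means mean inhibition of replicates at least 50% and at least half of replicates each reaching 50%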
A number is an active result; 0 = inactive; - = no result shown; + = active, no number.

SMILES	Mot1-301 SUMO	AI-2 QS mod	aDG glyco up	Bfl-1 A1 inh	ARNT TACC3 PPI
Cn1c(=O)c2c(ncn2CC(=O)N2CCCc3ccccc32)n(C)c1=O	0	0	0	0	0
COc1ccc(S(=O)(=O)N2CCC(C(=O)NCC3CCCO3)CC2)cc1Cl (stereo unspecified)	0	0	0	0	0
C[C@H]1CN([C@@H](C)CO)C(=O)c2cc(N(C)C)ccc2O[C@H]1CN(C)Cc1ccc2c(c1)OCO2	-	-	-	-	0
O=C1CCCN1CC(O)CS(=O)(=O)c1ccccc1 (stereo unspecified)	0	0	0	0	0
COC(C(=O)N/N=C(\C)c1ccc(O)cc1)c1ccccc1 (stereo unspecified)	0	-	0	0	0
O=C(NC(=S)Nc1ccc(S(=O)(=O)N2CCCCC2)cc1)c1cccs1	334	0	0	0	0
Nc1nc(NC(=O)Cc2ccccc2)nn1-c1ccccc1	0	0	0	0	48
CC(C(=O)N1c2ccc(F)cc2CCC1C)N1C(=O)c2ccccc2C1=O (stereo unspecified)	262	0	0	0	0
Cn1c(SCC(=O)Nc2ccc3c(c2)oc2ccccc23)nnc1-c1ccccc1	0	0	0	0	0
COc1ccc(-n2c(-c3ccccc3)cc3c2CCCC3=O)cc1	0	0	0	0	0
O=C1NC2c3ccccc3C(=O)N2c2c1cnn2-c1ccccc1 (stereo unspecified)	0	0	0	0	0
O=C(Nc1cccc(NC(=O)c2ccccc2Cl)c1)c1ccc([N+](=O)[O-])o1	0	-191	0	0	0
COc1ccc(CCn2c(=N)c(C(=O)NCc3ccco3)cc3c(=O)n4ccccc4nc32)cc1OC	-	-	0	-	27.5
Cc1ccc(Nc2nc(-c3c(C)nc4ncccn34)cs2)cc1	0	0	0	0	0
CC(=O)Nc1ccc(CN2C(=O)C(Cc3ccccc3)ON=C2c2cccc(F)c2)cc1 (stereo unspecified)	-	-	0	-	-
O=C(Nc1cccc2ccccc12)c1ccc([N+](=O)[O-])o1	0	-128	0	0	0
COc1ccc(NC(=S)NNC(=O)c2nnn(-c3ccccc3)c2C)cc1	0	0	0	0	62
NC(=O)c1nsc(C(=O)N(CC(=O)NC2CCCC2)c2cccc(C(F)(F)F)c2)c1N	0	0	0	0	0
N#Cc1ccccc1S(=O)(=O)N1CCN(C(=O)CN2C(=O)NC3(CCCC3)C2=O)CC1	0	0	0	0	0
CCCn1nnc(NC(=O)Cc2ccccc2)n1	0	0	0	0	0
O=C(C[C@@H]1CC[C@H]2[C@@H](COC[C@@H](O)CN2C(=O)c2cccnc2)O1)Nc1ccc(-c2ccccc2)cc1	-	-	-	-	0
Cc1cccc2c1-c1sc(C(=O)Nc3ccccc3N3CCN(C)CC3)cc1CO2	0	0	0	0	45.1
Cc1ccc(CNC(=O)CCCc2ccccc2)cc1	0	0	0	0	0
COC(=O)c1ccc(OCCOc2ccccc2)cc1	0	-76	0	0	0
CC(=NNC(=S)N(Cc1ccccn1)Cc1ccccn1)c1cnccn1	-	-	0	-	64.2
SMILES	Mot1-301 SUMO	AI-2 QS mod	aDG glyco up	Bfl-1 A1 inh	ARNT TACC3 PPI
CCOC(=O)C1CCN(CC(C)(C)NS(=O)(=O)c2ccc(Cl)cc2)CC1	338	0	0	0	0
O=C(Nc1cccnc1)c1cc(Br)c(Br)s1	0	0	0	0	0
Cc1ccc(CNC(=O)Nc2ccc3c(c2)N(C)C(=O)CS3)cc1	0	-78	0	0	0
CSc1cccc(NC(=O)CSc2nnc(C)s2)c1	0	0	0	0	0
CCOC(=O)N1CCN(Cc2ccc(O)c3ncccc23)CC1	0	0	-	0	-
CC(NC(=O)c1ccccc1F)c1nnc(SCc2nc3ccccc3c(=O)[nH]2)n1C (stereo unspecified)	292	0	0	0	0
Cc1ccc(NC(=O)COc2ncnc3sccc23)cc1S(=O)(=O)N(C)C	0	-78	0	0	0
COc1cccc(/C=N/NC(=O)C(=O)N/N=C/c2cccc(OC)c2O)c1O	-	-	0	-	0
CC(=O)N(CC(C)(C)CC=C(C)C)c1ccccc1	638.0	0	-	0	-
Cc1nc(N)sc1-c1csc(Nc2cccc(C(=O)O)c2)n1	0	0	0	0	52
O=c1c2c(-c3ccccc3)csc2ncn1/N=C/c1cccc([N+](=O)[O-])c1O	0	0	0	0	72.5
CC(C)CC(=O)Nc1ccc2c3c(cccc13)CC2	389.1	0	0	0	0
Cc1c(CCO)c(=O)n(-c2ccccc2)n1S(=O)(=O)c1c(Cl)cc(Cl)cc1Cl	-	0	0	0	57
CCOC(=O)c1ccc(NC(=O)Cn2ncc(Cl)c(Cl)c2=O)cc1	0	-96	0	0	-
O=C(COC(=O)CNS(=O)(=O)c1ccc2ccccc2c1)Nc1ccc2c(c1)OCO2	0	0	0	0	0
CCC(C)(C)c1ccc(OCCCC[n+]2ccccc2)c(C(C)(C)CC)c1	290.4	0	0	0	0
CCOC(=O)c1ccc(NC(=O)Cn2nc(C)c3ccccc3c2=O)cc1	0	-97	0	0	0
Cc1ccc(-c2nc(NC(=O)c3nn(C)cc3[N+](=O)[O-])sc2C)cc1	0	0	0	11	0
COCCNC(=S)Nc1cc(OC)c(OC)cc1C#N	-	0	0	-	49.5
O=C1c2ccccc2-c2c1c1ccccc1c(=O)n2-c1ccccc1	-	-	0	-	0
Cc1ccc(S(=O)(=O)c2c(C)cc(C)nc2Oc2cccc(C(F)(F)F)c2)cc1	-	0	0	0	+
O=C(CSc1cccc2cccnc12)N/N=C/c1ccc(F)cc1	0	0	0	0	0
COC(=O)c1ccc(NC(=O)Cn2nc(C)c3ccccc3c2=O)cc1	0	-96	0	0	0
c1ccc(-c2nnc(CSc3nnc(-c4cccs4)o3)o2)cc1	0	0	0	0	0
Fc1ccc(C(CCNCc2ccccn2)c2ccc(Cl)cc2)cc1 (stereo unspecified)	0	0	0	0	48
SMILES	Mot1-301 SUMO	AI-2 QS mod	aDG glyco up	Bfl-1 A1 inh	ARNT TACC3 PPI
CC(C)(C)C(=O)NC(=S)Nc1ccccc1F	436	0	0	0	-
Cc1ccc2cc(CN(C(=O)c3ccncc3)C(C)C)c(=O)[nH]c2c1	306	0	0	0	0
CCCc1cc(=O)oc2cc(OCC(=O)N3C[C@H]4C[C@@H](C3)c3cccc(=O)n3C4)c(Cl)cc12	0	0	0	0	0
OC(CNCc1ccccn1)c1ccccc1 (stereo unspecified)	0	0	0	0	48
Cc1cnc(NC(=O)COc2cccc3c2OC(C)(C)C3)s1	255	0	0	0	0
Cc1ccc(NC(=O)COC(=O)c2cc(Cl)ccc2[N+](=O)[O-])cc1	0	-92	0	0	0
COc1ccc(-c2nc3ccccc3nc2-c2ccc(OC)c(OC)c2)cc1OC	0	0	0	0	0
